Source: PubChem BioAssay
Pf growth 96h = P. falciparum growth inhibition at 96 hour, primary screen for plastid delayed-death inhibitors. AID 504834. actives 6.9% (n = 320,000). Potency, µM (series often up to 28.7 µM), hits mostly inhibitors. P. falciparum luciferase reporter growth, 96 h
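Cell-based qHTS: luciferase-tagged P. falciparum in erythrocytes (2% hematocrit, 0.05% parasitemia final) incubated with compounds for 96 hours, 37 C, 5% CO2; luciferase detection reagent then added and luminescence measured.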
Shiga inhibitor = inhibitors of Shiga toxin in Vero cells | Vero cells, Shiga toxin protein synthesis inhibition reporter | inhibition, % at 38.7 µM | actives 9.2% (n = 290,000); in the data active means inhibition mostly above about 28%, no sharp cut-off; inactive means mostly below about 43%
NS1 function inh = influenza NS1 inhibition | Potency, µM (top dose mostly 46.1 µM) | actives 0.4% (n = 270,000); calls by dose curve; further: actives are rising curves; nearly all actives have a fitted effect of over 50% in size
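Recovery from NS1-induced slow growth read by OD600 in budding yeast switched to galactose assay medium (pH 6.0, -URA) at 1:100 dilution. Compound 23 nl per well; the matching strain lacking NS1 serves as control.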
FBPA Giardia inh = inhibitors of Giardia lamblia fructose-1,6-bisphosphate aldolase | A8B2U2 | purified Giardia FBPA | Potency, µM (highest dose often 59.6 µM), usual class: inhibitors | actives 0.71% (n = 290,000); further: nearly all actives have a fitted effect of over 55% in size
Target sequence (A8B2U2 whole entry, looked up): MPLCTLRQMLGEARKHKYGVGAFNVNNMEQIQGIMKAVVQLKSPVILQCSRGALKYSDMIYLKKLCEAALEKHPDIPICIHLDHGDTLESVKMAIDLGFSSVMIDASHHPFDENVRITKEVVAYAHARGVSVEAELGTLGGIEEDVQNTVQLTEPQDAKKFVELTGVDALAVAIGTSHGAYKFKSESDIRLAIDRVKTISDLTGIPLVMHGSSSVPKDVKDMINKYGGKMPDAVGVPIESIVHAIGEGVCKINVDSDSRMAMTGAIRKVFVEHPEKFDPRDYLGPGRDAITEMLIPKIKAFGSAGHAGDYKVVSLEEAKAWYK
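40 nM FBPA preincubated 10 min at RT with compound (up to 57.5 uM final), then substrate plus GAPDH/TPI/NAD/arsenate coupling and diaphorase/resazurin added. Fluorescence read after 20 min at RT, 525/598 nm.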
Pf growth 48h = P. falciparum growth inhibition at 48 hours (one generation); actives 5.9% (n = 310,000); Potency, µM (top dose mostly 28.7 µM), actives largely listed as inhibitors; P. falciparum luciferase growth in erythrocytes, 48 h
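Compounds are pin-transferred into medium, infected erythrocytes (2% hematocrit, 0.1% parasitemia final) are added, and plates sit one parasite generation at 37 C in 5% CO2. Detection reagent is then added and luminescence measured.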
Cycloheximide cs = counter-screen for Shiga toxin inhibitors: cycloheximide protein synthesis inhibition. cell reporter, cycloheximide protein synthesis inhibition counterscreen. max response, %. actives 12% (n = 300,000). AID 2314; in the data active means max response mostly above about 13%, no sharp cut-off; inactive means mostly below about 14%; further: read at 38.3 µM for the half of the compounds with a filed dose
Numbers stand for hits; [ ] = another dose, or the depositor's remark. Rows were chosen to be rich in hits. Some 21% of all compounds tested hit in one or more screens of this group. Unless noted, the call rests on the fitted dose curve; in most records, active means well fitted curve in the direction sought with a large enough effect; inconclusive means small, poorly fitted or top-dose-only effect, or another doubt; inactive means no such curve, though single readings can be large; an effect the other way counts as inactive or inconclusive.

For CCOc1ccc(C(=O)NCC(=O)NCCCSc2ccccc2)cc1OCC the results were Pf growth 96h 15µM, Shiga inhibitor inactive, NS1 function inh inactive, Pf growth 48h inactive and Cycloheximide cs inactive.
For CC(=O)c1c(C)[nH]c(C(=O)CSc2nnc(C)s2)c1C the results were Pf growth 96h inactive, Shiga inhibitor 92, FBPA Giardia inh inactive, Pf growth 48h inactive and Cycloheximide cs 44.
`CSCc1c(C(=O)OCC(=O)c2ccc[nH]2)oc2ccccc12` gave Pf growth 96h inactive and Pf growth 48h inactive.
For COc1ccccc1-c1nc(NCCN2CCOCC2)c2ccccc2n1 the results were FBPA Giardia inh inactive.
Screening O=C1Nc2ccc3sc4ccccc4c3c2C1=O returned Pf growth 96h inconclusive, Shiga inhibitor inactive, NS1 function inh inactive, FBPA Giardia inh inactive, Pf growth 48h inconclusive and Cycloheximide cs inactive.
`COCCN=c1scc(-c2ccco2)n1/N=C/c1ccc(O)c(O)c1O` gave Pf growth 96h inconclusive, Shiga inhibitor inactive, NS1 function inh inactive, FBPA Giardia inh 18µM, Pf growth 48h inconclusive and Cycloheximide cs inactive.
COc1ccccc1CNc1ccnc(-c2ccccc2OC)n1 was read as FBPA Giardia inh inactive.
For CCN(CC)CCN1C(=O)c2ccccc2NC1c1ccc(F)cc1 (stereo unspecified) the results were Pf growth 96h inconclusive, Shiga inhibitor inactive, NS1 function inh inactive, FBPA Giardia inh inactive, Pf growth 48h inconclusive and Cycloheximide cs inactive.
`O=C(c1ccccc1-c1nc2ccccc2[nH]1)N1CCCCC1` gave Pf growth 96h inactive, Shiga inhibitor inactive, NS1 function inh inactive, FBPA Giardia inh inactive, Pf growth 48h inactive and Cycloheximide cs inactive.
For CCOC(=O)CC(NS(=O)(=O)c1ccc2[nH]cc(C(=O)O)c(=O)c2c1)c1ccc(OCC)c(OC)c1 (stereo unspecified) the results were Pf growth 96h inactive, Shiga inhibitor inactive, NS1 function inh inactive, FBPA Giardia inh inactive, Pf growth 48h inactive and Cycloheximide cs inactive.
CCOCCCNC(=O)Cc1ccc(-n2c(CC)nc3cccnc32)cc1 was read as Pf growth 96h inconclusive, Shiga inhibitor inactive, NS1 function inh inactive, FBPA Giardia inh inactive, Pf growth 48h inactive and Cycloheximide cs inactive.
CCOC(=O)N/N=C\c1cccc(OC)c1 was read as Pf growth 96h inactive, Shiga inhibitor 71.6, NS1 function inh inactive, FBPA Giardia inh inactive, Pf growth 48h inconclusive and Cycloheximide cs 41.7.
`CS(=O)(=O)Nc1ccc(C(=O)Nc2ccccc2-c2ccccc2)cc1` gave Pf growth 96h 12µM, NS1 function inh inactive, FBPA Giardia inh inactive, Pf growth 48h inconclusive and Cycloheximide cs inactive.
For O=c1cc(-c2ccccc2)cc(-c2ccccc2)n1O the results were Pf growth 96h inconclusive and Pf growth 48h 13.1µM.
Screening Cc1cc(N/N=C/c2cccc(Cl)c2)nc(-n2nc(C)cc2C)n1 returned Pf growth 96h inconclusive, Shiga inhibitor inactive, NS1 function inh inactive, FBPA Giardia inh inactive, Pf growth 48h 1.2µM and Cycloheximide cs inactive.
Screening CCn1c(/C=C/c2c(C)n(CC)c3ccccc23)nc2ccccc2c1=O returned Pf growth 96h inactive, Shiga inhibitor inactive, NS1 function inh inactive, FBPA Giardia inh inactive, Pf growth 48h inactive and Cycloheximide cs inactive.
Screening CCN(Cc1cnn(C)c1)C(=O)c1ccc2nc(Cc3cccc(Cl)c3)oc2c1 returned Pf growth 96h inconclusive, Shiga inhibitor inactive, NS1 function inh inactive, FBPA Giardia inh inactive, Pf growth 48h inconclusive and Cycloheximide cs inactive.
For CN(C)c1ccc(CC2C(=O)Nc3ccccc32)cc1 (stereo unspecified) the results were Pf growth 96h inconclusive, Shiga inhibitor 50, NS1 function inh inactive, FBPA Giardia inh inconclusive, Pf growth 48h inconclusive and Cycloheximide cs 22.
Screening COc1ccccc1CNC(=O)/C(C#N)=C/c1ccc(OC)c(OC)c1OC returned Pf growth 96h inactive, Shiga inhibitor inactive, NS1 function inh inactive, FBPA Giardia inh inactive, Pf growth 48h inconclusive and Cycloheximide cs inactive.
`COc1cccc(-c2nc(CS(=O)(=O)CC(=O)Nc3ccccc3Br)c(C)o2)c1` gave Pf growth 96h inactive, Shiga inhibitor inactive, NS1 function inh inactive, FBPA Giardia inh inactive, Pf growth 48h inactive and Cycloheximide cs inactive.
COc1ccc(OCc2cc(C(=O)N3CCCC(OC)C3)no2)c2ccccc12 (stereo unspecified) was read as Pf growth 96h inactive, Shiga inhibitor 92, NS1 function inh inactive, FBPA Giardia inh inactive, Pf growth 48h inconclusive and Cycloheximide cs 50.
Screening CCCCCn1c(=NC(=O)c2ccco2)c(C(=O)OCC)cc2c(=O)n3ccccc3nc21 returned Pf growth 96h 14.7µM, Shiga inhibitor inactive, NS1 function inh inactive, FBPA Giardia inh inactive, Pf growth 48h inactive and Cycloheximide cs inactive.
For CC(CNC(=O)c1cc(COc2c(F)cccc2F)on1)c1ccccc1 (stereo unspecified) the results were Pf growth 96h inactive, Shiga inhibitor inactive, NS1 function inh inactive, Pf growth 48h inactive and Cycloheximide cs inactive.
For O=C(COC(=O)c1ccco1)Nc1ccc(N2CCOCC2)cc1 the results were Pf growth 96h inactive and Pf growth 48h inactive.
Screening COc1cccc(-c2c(C(=O)N/N=C/c3ccc(C)o3)nnn2-c2nonc2N)c1 returned Pf growth 96h inconclusive, Shiga inhibitor inactive, NS1 function inh inactive, FBPA Giardia inh inconclusive, Pf growth 48h inconclusive and Cycloheximide cs inactive.
O=C(Nc1ccc(S(=O)(=O)NC2CCCCC2)cc1)c1ccco1 was read as Pf growth 96h inconclusive, Shiga inhibitor inactive, NS1 function inh inactive, FBPA Giardia inh inactive, Pf growth 48h inconclusive and Cycloheximide cs inactive.
COc1ccc(-c2c[n+]3c4n2CCCCC4=C(c2ccccc2)C3)cc1 was read as Pf growth 96h 6.57µM, Shiga inhibitor inactive, NS1 function inh inactive, Pf growth 48h inconclusive and Cycloheximide cs inactive.
For COc1cccc(-c2nnc(NC(=O)c3ccc(S(=O)(=O)N4CC(C)OC(C)C4)cc3)o2)c1 (stereo unspecified) the results were Pf growth 96h inactive, Shiga inhibitor inactive, NS1 function inh inactive, FBPA Giardia inh inconclusive and Cycloheximide cs inactive.
CC(NC(=O)CC12CC3CC(CC(C3)C1)C2)C(=O)O (stereo unspecified) was read as Pf growth 96h 9.28µM, Shiga inhibitor inactive, NS1 function inh inactive, FBPA Giardia inh inactive, Pf growth 48h inactive and Cycloheximide cs inactive.
